Source: PubChem
A selection: hits, their analogues and other compounds. The true share with any hit is near 7.8%.
VACV mCherry inh: vaccinia inhibition (mCherry reporter); AID 720579; Potency, µM (doses to about 36.5 µM), inactives show top-dose activity change, negative = inhibition, usual class: inhibitors; actives 0.63% (n = 310,000); Vaccinia virus mCherry reporter infection, fluorescence; calls by dose curve; tested in A549 cells; note: potency is the fitted concentration of half-maximal effect; nearly all actives have a fitted effect of over 35% in size
Lassa entry inh: inhibitors of Lassa virus binding or cell entry. Lassa virus pseudotype entry inhibition, cell reporter. Potency, µM (titrated, usually from 37.9 µM), for inactives: at the highest dose activity change, negative = inhibition, hits mostly inhibitors. actives 1.2% (n = 300,000); calls by dose curve; tested in HEK293 cells; note: potency is the fitted concentration of half-maximal effect; nearly all actives have a fitted effect of over 50% in size
VACV Venus inh: inhibitors of vaccinia virus (Venus reporter). actives 0.46% (n = 330,000). Vaccinia virus Venus reporter expression, fluorescence. Potency, µM (series often up to 36.5 µM), inactives show top-dose activity change, negative = inhibition, most hits filed as inhibitors. AID 720580; calls by dose curve; tested in A549 cells; note: potency is the fitted concentration of half-maximal effect; nearly all actives have a fitted effect of over 30% in size
HCV inh: inhibitors of hepatitis C virus infection | Huh7.5.1 HCVcc-Cre infection, luciferase reporter, 44 h | Potency, µM (series often up to 41.8 µM), for inactives: at the top dose activity change, negative = inhibition, most hits filed as inhibitors | actives 3.4% (n = 340,000) | AID 651820; active = well fitted inhibition curve with a large enough effect; inconclusive = small, poorly fitted or top-dose-only effect, or another doubt; inactive = no such curve, though single readings can be large or run the other way; note: potency is the fitted concentration of half-maximal effect
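After 44 h co-culture of compound, cells and HCVcc-Cre (~0.5 moi), substrate is added for 15 min at room temperature and luciferase measured over 15 sec. Cells were seeded at 1,000/well and pre-cultured 4 h.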
MARV entry inh: blocks Marburg virus binding to or entry into cells | actives 1.8% (n = 300,000) | Marburg virus pseudotyped entry inhibition, cell reporter | Potency, µM (titrated, usually from 37.8 µM), for the others: at the highest dose activity change, negative = inhibition, actives largely listed as inhibitors; calls by dose curve; tested in HEK293 cells; note: potency is the fitted concentration of half-maximal effect
HCMV inh: blocks human cytomegalovirus replication; activity change, negative = inhibition, % at 57.5 µM; actives 4.5% (n = 410,000); HFF cells, HCMV-luciferase reporter, 72 h; stronger effect = lower value; in the data active = activity change below about -60%; inconclusive = no clear call, values can overlap the other calls; inactive = above about -39%
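Screen run at 2 compound doses on HFFs infected with reporter HCMV, MOI 1 PFU/cell. Luciferase activity from cell lysates at 72 h post infection gave inhibition relative to buffer-only and Salinomycin wells.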
Starred values were filed as active, the others as inactive; ! = not active in a repeat; [ ] = dose if it differs, or a comment. % is set by controls: 0 for no effect and ±100 for the full control effect.

For CC1=C(C)C(=O)C(CCCCC#CCCCC#CCO)=C(C)C1=O the results were VACV mCherry inh inactive, Lassa entry inh 20.6µM*, VACV Venus inh -13.9%, HCV inh 0.6%[8.37 µM] and MARV entry inh inconclusive.
`C=CCN1CC[C@]23c4c5ccc(O)c4O[C@H]2/C(=N/NC(=O)c2ccccc2)CC[C@@]3(O)[C@H]1C5` gave VACV mCherry inh inactive, Lassa entry inh inconclusive, VACV Venus inh -7.9%, HCV inh -3.4%, MARV entry inh 0.0891µM*! and HCMV inh -63.7*.
Cc1ccc2sc3ccc(NC(=O)c4ccccc4Cl)cc3c(=O)c2c1 was read as Lassa entry inh 1.3%, HCV inh 8.91µM*, MARV entry inh inconclusive and HCMV inh -88.7*.
Screening CC1C(=O)C(C)(C)C(=O)OC1c1ccc([N+](=O)[O-])cc1 (stereo not given) returned HCV inh 8.8% and HCMV inh -104.0*.
For COc1ccc(-c2cc(NC=O)c3ncc(-c4cccc(C(=O)NCCN(C)C)c4)n3c2)cn1 the results were VACV mCherry inh inactive, VACV Venus inh -11.1% and HCMV inh -62.6*.
For CCOC(=O)c1sc2ncn(CC(=O)Nc3ccc(C)cc3Br)c(=O)c2c1C the results were VACV mCherry inh -22.1%, Lassa entry inh 0.0%[46.1 µM], VACV Venus inh -22.7%, MARV entry inh inconclusive and HCMV inh -9.2.
Screening Cc1ccc(-c2nnc(NCc3nc4ccccc4[nH]3)c3ccccc23)cc1S(=O)(=O)N(C)C returned VACV mCherry inh -13.2%, Lassa entry inh 17.8µM*, VACV Venus inh -20.4%, HCV inh inconclusive, MARV entry inh inconclusive and HCMV inh -31.8.
Screening COc1ccc(OC)c(-c2cc(C(=O)Nc3c(C)nn(Cc4ccccc4)c3C)no2)c1 returned VACV mCherry inh inconclusive, Lassa entry inh inconclusive, VACV Venus inh inconclusive, HCV inh inconclusive, MARV entry inh inconclusive and HCMV inh -28.2.
Screening CCOC(=O)c1c(NC(=O)CN2CCCCC2)sc2c1CCN(C(=O)OCC)C2 returned VACV mCherry inh inconclusive, Lassa entry inh inconclusive, VACV Venus inh -29.0%, HCV inh 10µM*, MARV entry inh inconclusive and HCMV inh -60.0*.
`Cc1cccc(C)c1NC(=O)Cn1c(=O)n(CCC(=O)NCc2ccc3c(c2)OCO3)c(=O)c2sccc21` gave VACV mCherry inh -5.3%, Lassa entry inh -19.0%[46.1 µM], VACV Venus inh -7.1%, MARV entry inh -19.5%[46.1 µM] and HCMV inh 2.5.
CCCOc1ccccc1N/C(=N/c1nc(C)cc(C)n1)NC(=O)Nc1ccc(Cl)cc1 was read as VACV mCherry inh -8.0%, Lassa entry inh inconclusive, VACV Venus inh 0.7%, HCV inh inconclusive, MARV entry inh 0.708µM* and HCMV inh -38.4.
CCN(CC)Cc1c(O)ccc2c(-c3ccccc3)cc(=O)oc12 was read as Lassa entry inh -14.8%, HCV inh 4.6%, MARV entry inh 21.2% and HCMV inh 13.0.
CCOc1c(CNCCSc2nnnn2C)cccc1OC was read as VACV mCherry inh 15.0%, Lassa entry inh 22.2%[46.1 µM], VACV Venus inh 7.1%, MARV entry inh -25.3%[46.1 µM] and HCMV inh 7.6.
`CCOC(=O)c1c(-c2ccccc2)csc1NC(=O)CSc1nncs1` gave VACV mCherry inh inconclusive, Lassa entry inh inconclusive, VACV Venus inh inconclusive, HCV inh inconclusive, MARV entry inh inconclusive and HCMV inh 0.3.
For CCOC(=O)[C@H]1CCCN(c2nc3ccccc3nc2[C@@H](C#N)C(=O)O[C@@H](C)COC)C1 the results were MARV entry inh -1.9%.
O=C1c2[nH]nc(-c3ccc(F)cc3)c2C(c2ccccc2F)N1c1ccccc1 (stereo not given) was read as VACV mCherry inh inactive, Lassa entry inh inconclusive, VACV Venus inh -4.1%, MARV entry inh -16.0%[46.1 µM] and HCMV inh -34.6.
`CCOc1ccccc1NC(=O)C(Sc1ccccc1)c1ccccc1` (stereo not given) gave VACV mCherry inh inactive, Lassa entry inh 12.6µM*, VACV Venus inh -17.7%, HCV inh -16.0%, MARV entry inh inconclusive and HCMV inh -33.2.
`Cc1cc(C(=O)COC(=O)c2cccc(NS(C)(=O)=O)c2)c(C)n1CC1CCCO1` (stereo not given) gave VACV mCherry inh -12.4%, Lassa entry inh 10µM*, VACV Venus inh -4.4%, HCV inh inconclusive, MARV entry inh 5.62µM* and HCMV inh -27.0.
For CN(C)c1ccc(C(I)C(I)c2ccnc3ccccc23)cc1 (stereo not given) the results were VACV mCherry inh -15.7% and VACV Venus inh 14.0%.
Cc1ccc2oc(=O)c3cc(C(=O)N4CCN(c5ccccc5)CC4)sc3c2c1 was read as VACV mCherry inh 6.8%, Lassa entry inh -16.4%[46.1 µM], VACV Venus inh -2.9%, MARV entry inh 11.0%[46.1 µM] and HCMV inh -0.5.
Cc1ccc(N(C(=O)c2snc(C(N)=O)c2N)C(C(=O)NC2CCCC2)c2ccco2)cc1 (stereo not given) was read as VACV mCherry inh -15.3%, Lassa entry inh inconclusive, VACV Venus inh -23.4%, HCV inh -21.0%, MARV entry inh inconclusive and HCMV inh -71.3*.
Screening COc1ccc(NC(=O)c2c(C)noc2-c2snnc2C)cc1 returned VACV mCherry inh inactive, Lassa entry inh inconclusive, VACV Venus inh -18.5%, HCV inh -21.9%, MARV entry inh 10µM* and HCMV inh -32.1.
For COC(=O)CSc1ncnc2c1sc1nc(-c3ccco3)c3c(c12)CC(C)(C)OC3 the results were HCV inh 7.2%.
`COc1ccc(NC(=O)CN(C)S(=O)(=O)c2ccc3c(c2)CCCN3C(C)=O)cc1Cl` gave VACV mCherry inh -19.7%, Lassa entry inh -5.9%[46.1 µM], VACV Venus inh -24.6% and HCMV inh -22.5.
O=C(COc1ccccc1Cl)NCC1(N2CCOCC2)CCCCC1 was read as VACV mCherry inh -23.6%, Lassa entry inh 12.4%[46.1 µM], VACV Venus inh -20.7%, MARV entry inh -23.6%[46.1 µM] and HCMV inh -99.9*.
`CNC(=O)c1cc(Oc2ccc(NC(=O)Nc3ccc(Cl)c(C(F)(F)F)c3)cc2)ccn1` gave VACV mCherry inh inconclusive, VACV Venus inh 10µM*, HCV inh 11.2µM* and HCMV inh -99.9*.
Screening CCOc1ccccc1NC(=O)c1nn(C)c2c1CSc1ccccc1-2 returned VACV mCherry inh -14.4%, Lassa entry inh -8.0%[46.1 µM], VACV Venus inh -16.4%, MARV entry inh inconclusive and HCMV inh -9.2.
Screening CC(=O)Nc1ccc(NC(=O)CN2C(=O)CN(C)C(=O)c3ccccc32)cc1 returned VACV mCherry inh 9.0%, Lassa entry inh 3.5%[46.1 µM], VACV Venus inh 11.7% and HCMV inh 7.9.
For COc1cc(C2c3cc4c(cc3CC3COC(=O)C32)OCO4)cc(OC)c1O (stereo not given) the results were VACV mCherry inh -23.6%, Lassa entry inh inconclusive, VACV Venus inh inconclusive, HCV inh inconclusive, MARV entry inh inconclusive and HCMV inh -90.2*.
`Cn1c(-c2ccncc2)nc2cc(C(=O)N[C@H]3CCCCNC3=O)cc(NC(=O)C3CCC3)c21` gave VACV mCherry inh -13.4% and VACV Venus inh -11.9%.
COc1ccc(OC)c(CCNC(=O)c2ccc3c(c2)N(Cc2ccc(C)cc2)CCS3)c1 was read as VACV mCherry inh -14.1%, Lassa entry inh 22.1%[46.1 µM], VACV Venus inh -6.4%, MARV entry inh -2.9%[46.1 µM] and HCMV inh -21.2.
